Results published in PubChem BioAssay (NCI).
About 83,000 compounds went through this panel and 20% of them were active in at least one assay; those are over-represented in the sample as a whole.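 Method: cells in 96-well plates; compound added at one concentration; 48 h incubation; percent growth measured; values under 10 scored active.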 Calls of active or inactive are those of the source.

How the values were obtained:
Test in all cases: NCI-60 one-dose screen, 48 h (100 = growth as untreated, 0 = no growth, -100 = all killed)
HCT-15 colon = conditions: 10 µM unless noted
HT29 colon = conditions: 10 µM unless noted
SNB-75 CNS = conditions: 10 µM unless noted
SNB-19 CNS = conditions: 10 µM unless noted
U251 CNS = conditions: 10 µM unless noted
PC-3 prostate = conditions: 10 µM unless noted
SK-MEL-5 melanoma = conditions: 10 µM unless noted
UACC-62 melanoma = conditions: 10 µM unless noted
LOX IMVI melanoma = conditions: 10 µM
SK-MEL-28 melanoma = conditions: 10 µM unless noted
SK-MEL-2 melanoma = conditions: 10 µM unless noted
EKVX NSCLC = conditions: 10 µM unless noted
SN12C renal = conditions: 10 µM unless noted
UO-31 renal = conditions: 10 µM unless noted
TK-10 renal = conditions: 10 µM unless noted
ACHN renal = conditions: 10 µM unless noted
CAKI-1 renal = conditions: 10 µM unless noted
A498 renal = conditions: 10 µM unless noted
CCRF-CEM leukemia = conditions: 10 µM unless noted
MOLT-4 leukemia = conditions: 10 µM unless noted

Measured: growth

Cc1cccc(-c2nc(Nc3cccc(S(N)(=O)=O)c3)c3ccccc3n2)c1
active: HCT-15 colon 9.69% | LOX IMVI melanoma 7.14%
inactive: HT29 colon 38.4% | SNB-75 CNS 80.3% | SNB-19 CNS 51.4% | U251 CNS 36.3% | PC-3 prostate 39.8% | SK-MEL-5 melanoma 56.5% | UACC-62 melanoma 49.9% | SK-MEL-28 melanoma 57.7% | SK-MEL-2 melanoma 66.6% | EKVX NSCLC 45.5% | SN12C renal 51.7% | UO-31 renal 29.7% | TK-10 renal 73.7% | ACHN renal 38.1% | CAKI-1 renal 46.9% | A498 renal 47.7% | CCRF-CEM leukemia 31.7% | MOLT-4 leukemia 27.6%

COc1ccc(NC(=O)[C@H](C)N)cc1C(=O)Nc1cccc(C2CC(=O)c3c(cc(OC)c(OC)c3OC)O2)c1 (stereo partly specified)
inactive: HCT-15 colon 83.9% | HT29 colon 109% | SNB-75 CNS 88.6% | SNB-19 CNS 91.5% | U251 CNS 93.1% | PC-3 prostate 72.4% | SK-MEL-5 melanoma 76.9% | UACC-62 melanoma 84.4% | LOX IMVI melanoma 89.2% | SK-MEL-28 melanoma 101% | SK-MEL-2 melanoma 101% | EKVX NSCLC 97.2% | SN12C renal 93.8% | UO-31 renal 73% | TK-10 renal 102% | ACHN renal 87.1% | CAKI-1 renal 82% | A498 renal 97% | MOLT-4 leukemia 59.8%

N#Cc1c(-c2ccc(Cl)cc2)nc2n[nH]c(-c3ccc(Cl)cc3)c2c1-c1cccs1
active: MOLT-4 leukemia 3.89%
inactive: HCT-15 colon 41.9% | HT29 colon 47% | SNB-75 CNS 77.5% | SNB-19 CNS 75.1% | U251 CNS 58.6% | PC-3 prostate 34.3% | SK-MEL-5 melanoma 40.8% | UACC-62 melanoma 60.9% | SK-MEL-28 melanoma 76.1% | SK-MEL-2 melanoma 58.6% | EKVX NSCLC 30.3% | SN12C renal 45.7% | UO-31 renal 35.1% | TK-10 renal 97.3% | ACHN renal 62.8% | CAKI-1 renal 39% | A498 renal 105% | CCRF-CEM leukemia 38.1%

Brc1ccc(-c2n(Cc3ccc4ccccc4c3)c(-c3ccccc3)c(-c3ccccc3)[n+]2Cc2ccc3ccccc3c2)cc1
active: HCT-15 colon -85.4% | HT29 colon -98.9% | SNB-75 CNS -97.9% | SNB-19 CNS -93.4% | U251 CNS -97.8% | PC-3 prostate -29.3% | SK-MEL-5 melanoma -98.6% | UACC-62 melanoma -88.8% | SK-MEL-28 melanoma -96.3% | SK-MEL-2 melanoma -90.1% | EKVX NSCLC -86.7% | SN12C renal -85.4% | UO-31 renal -79% | TK-10 renal -92.5% | ACHN renal -100% | CAKI-1 renal -97% | A498 renal -94%

CC1(C)CC[C@]2(C(=O)O)CC[C@]3(C)C(=CCC4[C@@]5(C)C[C@@H](O)[C@@H]6OC(c7ccccc7Br)OC[C@@]6(C)C5CC[C@]43C)C2C1 (stereo partly specified)
inactive: HT29 colon 13.1% | SNB-75 CNS 48.1% | SNB-19 CNS 27.7% | U251 CNS 13.2% | PC-3 prostate 13.1% | UACC-62 melanoma 28.5% | LOX IMVI melanoma 13.5% | SK-MEL-28 melanoma 39.5% | EKVX NSCLC 18.4% | SN12C renal 14.9% | UO-31 renal 15.5% | TK-10 renal 21% | CAKI-1 renal 14.6% | A498 renal 23.7% | CCRF-CEM leukemia 13.1% | MOLT-4 leukemia 10.5%
active: HCT-15 colon 8.96% | SK-MEL-5 melanoma 7% | SK-MEL-2 melanoma -1.06% | ACHN renal 9.85%

O=C(/C=C/c1cccc(OCc2ccc(F)cc2)c1)c1nc2ccccc2[nH]1
active: HCT-15 colon -58.4% | HT29 colon -46.1% | U251 CNS -70.9% | CCRF-CEM leukemia 6.9% | MOLT-4 leukemia -11.2%
inactive: SNB-75 CNS 116% | SNB-19 CNS 68.4% | PC-3 prostate 15% | SK-MEL-5 melanoma 65.5% | UACC-62 melanoma 72.6% | SK-MEL-28 melanoma 104% | SK-MEL-2 melanoma 104% | EKVX NSCLC 38% | SN12C renal 76.9% | UO-31 renal 69.4% | TK-10 renal 79% | ACHN renal 78.9% | CAKI-1 renal 67.3% | A498 renal 112%

O=C(O)c1ccc(-c2ccc(/C=N/NC(=O)c3[nH]c4ccc(Br)cc4c3-c3ccccc3)o2)cc1
inactive: HT29 colon 34.5% | SNB-19 CNS 13% | PC-3 prostate 20.8% | UACC-62 melanoma 18% | SK-MEL-28 melanoma 31.1% | EKVX NSCLC 22.3% | UO-31 renal 24.5% | TK-10 renal 41.2% | ACHN renal 32.5% | CAKI-1 renal 38.5% | A498 renal 98.5%
active: HCT-15 colon 7.24% | SNB-75 CNS -8.96% | U251 CNS 1.17% | SK-MEL-5 melanoma -9.61% | SK-MEL-2 melanoma -16.5% | SN12C renal 5.99% | CCRF-CEM leukemia -0.481%

N#Cc1c(-c2ccc(Br)cc2)nc2n[nH]c(-c3ccc(Br)cc3)c2c1-c1ccc(F)cc1
inactive: HCT-15 colon 98.6% | HT29 colon 87.9% | SNB-75 CNS 94.5% | SNB-19 CNS 102% | U251 CNS 96.7% | PC-3 prostate 89% | SK-MEL-5 melanoma 95.1% | UACC-62 melanoma 87% | SK-MEL-28 melanoma 102% | SK-MEL-2 melanoma 109% | EKVX NSCLC 70.7% | SN12C renal 85.2% | UO-31 renal 65.3% | TK-10 renal 135% | ACHN renal 91.2% | CAKI-1 renal 70.1% | A498 renal 163% | CCRF-CEM leukemia 102% | MOLT-4 leukemia 74.9%

COC1=C[C@]23CCC(=O)N2CCc2cc4c(cc2[C@@H]3[C@@H]1OC(=O)[C@H](C)O)OCO4
inactive: PC-3 prostate 14.8% | UACC-62 melanoma 31.5% | SK-MEL-28 melanoma 15.1% | SK-MEL-2 melanoma 58.5% | EKVX NSCLC 43% | SN12C renal 57.8% | UO-31 renal 26.4% | TK-10 renal 47.7% | CAKI-1 renal 15%
active: HCT-15 colon -1.4% | HT29 colon 1.93% | SNB-75 CNS -10.6% | SNB-19 CNS -1.61% | U251 CNS -3.63% | SK-MEL-5 melanoma -2.42% | LOX IMVI melanoma -57.2% | ACHN renal 5.84% | A498 renal -9.89% | MOLT-4 leukemia 2.59%

CCN(CC)C(=O)N/C(N)=N/c1nc2ccccc2s1
active: SK-MEL-5 melanoma -24.9%
inactive: HCT-15 colon 54% | HT29 colon 62.5% | SNB-75 CNS 63.9% | SNB-19 CNS 56.5% | U251 CNS 66.9% | PC-3 prostate 54.9% | UACC-62 melanoma 43.7% | SK-MEL-28 melanoma 75.4% | SK-MEL-2 melanoma 65.5% | EKVX NSCLC 15.3% | SN12C renal 50.1% | UO-31 renal 37.7% | TK-10 renal 53.7% | ACHN renal 50.7% | CAKI-1 renal 36.6% | A498 renal 55.6% | CCRF-CEM leukemia 41.9%

COc1cc(-c2cc(-c3cccc(OCC(=O)O)c3)[nH]c(=O)c2C#N)cc(OC)c1OC
inactive: HCT-15 colon 100% | HT29 colon 112% | SNB-75 CNS 116% | SNB-19 CNS 92.3% | U251 CNS 113% | PC-3 prostate 97.6% | SK-MEL-5 melanoma 99.7% | UACC-62 melanoma 95.5% | SK-MEL-28 melanoma 102% | SK-MEL-2 melanoma 132% | EKVX NSCLC 91.8% | SN12C renal 102% | UO-31 renal 81.8% | TK-10 renal 102% | ACHN renal 97% | CAKI-1 renal 82.2% | A498 renal 101% | CCRF-CEM leukemia 93.7% | MOLT-4 leukemia 85.9%

CC1(C)CC[C@]2(C(=O)O)CC[C@]3(C)C(=CCC4[C@@]5(C)C[C@@H](O)[C@@H]6OC(c7ccccc7F)OC[C@@]6(C)C5CC[C@]43C)C2C1 (stereo partly specified)
active: HCT-15 colon 5.25% | HT29 colon 2.5% | U251 CNS 3.62% | SK-MEL-5 melanoma -34.6% | UACC-62 melanoma 0.203% | LOX IMVI melanoma -1.57% | SK-MEL-2 melanoma -14.8% | SN12C renal 3.09% | UO-31 renal 4% | TK-10 renal 7.15% | ACHN renal 4.14% | CAKI-1 renal 9.12% | MOLT-4 leukemia 2.87%
inactive: SNB-75 CNS 29.1% | SNB-19 CNS 20.3% | PC-3 prostate 16% | EKVX NSCLC 13.8% | A498 renal 31%

COc1cc2c(c(OC)c1OC)C(=O)CC(c1cccc(NC(=O)c3cccc([N+](=O)[O-])c3)c1)O2 (stereo unspecified)
active: SK-MEL-5 melanoma -6.2% | SK-MEL-2 melanoma -10.4%
inactive: HCT-15 colon 16.9% | HT29 colon 34.7% | SNB-75 CNS 38.1% | SNB-19 CNS 52.6% | U251 CNS 49.1% | PC-3 prostate 18.6% | UACC-62 melanoma 13.4% | SK-MEL-28 melanoma 41.7% | EKVX NSCLC 60.6% | SN12C renal 29.2% | UO-31 renal 16.1% | TK-10 renal 71.7% | ACHN renal 30.1% | CAKI-1 renal 22.1% | A498 renal 91.2% | CCRF-CEM leukemia 11.5% | MOLT-4 leukemia 13.9%

N#Cc1c(-c2ccc(Cl)cc2)nc2n[nH]c(-c3ccc(Cl)cc3)c2c1-c1ccc(C(F)(F)F)cc1
inactive: SNB-19 CNS 11.3% | TK-10 renal 15.9% | A498 renal 50.5% | MOLT-4 leukemia 12.8%
active: HCT-15 colon -47.2% | HT29 colon 0.823% | SNB-75 CNS -17.5% | U251 CNS -33.6% | PC-3 prostate 8.27% | SK-MEL-5 melanoma -84% | UACC-62 melanoma -58.6% | SK-MEL-28 melanoma 1.54% | SK-MEL-2 melanoma -66.9% | EKVX NSCLC -10.5% | SN12C renal -5.91% | UO-31 renal -1.42% | ACHN renal 2.15% | CAKI-1 renal -20.1% | CCRF-CEM leukemia -7.76%

Cc1ccc(C(=O)C(c2c[nH]c3ccccc23)c2c[nH]c3ccccc23)cc1
inactive: SNB-75 CNS 70.1% | SNB-19 CNS 87.4% | U251 CNS 21.6% | PC-3 prostate 17.1% | SK-MEL-5 melanoma 83% | UACC-62 melanoma 51.2% | SK-MEL-28 melanoma 19.7% | SK-MEL-2 melanoma 72.4% | EKVX NSCLC 56.5% | UO-31 renal 26.4% | TK-10 renal 111% | ACHN renal 17.9% | CAKI-1 renal 18.7% | A498 renal 108%
active: HCT-15 colon -15.3% | HT29 colon -26.1% | LOX IMVI melanoma -78.5% | SN12C renal -12.8% | CCRF-CEM leukemia 5.91% | MOLT-4 leukemia 5.7%

CN1CCc2c(sc3ncnc(N/N=C/c4ccc(Cl)cc4Cl)c23)C1
active: HT29 colon -88.4% | SNB-75 CNS -50.4% | U251 CNS 2.63% | SK-MEL-5 melanoma -89.2% | UACC-62 melanoma -79.9% | SK-MEL-28 melanoma -33.1% | SK-MEL-2 melanoma 9% | SN12C renal -32.8% | UO-31 renal -95.7% | TK-10 renal -84% | ACHN renal -66.6% | CAKI-1 renal -61.6% | CCRF-CEM leukemia -8.48%
inactive: HCT-15 colon 10.2% | SNB-19 CNS 26.8% | PC-3 prostate 25.3% | EKVX NSCLC 33.1% | A498 renal 28.5%
